About 460 (31%) of roughly 1,500 compounds were called active. About 1% were inconclusive and are not listed.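 How the source made its calls: active means curve reaches 40% activation over neutral controls at an AC40 no higher than the top valid tested concentration; inconclusive means no clear call, values can overlap the other calls; inactive means signal moving opposite to the expected increase, and the rest.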 The list is a sample of the results. Potency and affinity values are given separately.
Assay: activators of glucose-dependent insulin secretion, dose response, cell-based, INS-1E, Gaussia luciferase, luminescence, cherry-pick, set 2 (AID 977607);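 further: 0% = median of the plate neutral control wells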
Details: INS-1E GLuc insulin secretion reporter, 2-3 h, hits give high values; at 35 µM, 100% = signal doubled over neutral wells unless noted

Max activation, inactive:
CCSc1ccc2nnc(-c3ccc(F)cc3)n2n1 -17.1% [at 0.135 µM, 100% = signal doubled over neutral wells]
C=CCNc1sc(C(=O)C2CC2)c(N)c1C#N -24.8% [at 0.0016 µM, 100% = signal doubled over neutral wells]
COc1ccc(Nc2nc(NCc3cccs3)nc3ccsc23)cc1OC -40.6%
COCCNc1nc(NC(C)C)nc2ccsc12 -19.2% [at 0.046 µM, 100% = signal doubled over neutral wells]
Cc1cc(NC(=O)COC(=O)c2oc3c(Cl)cccc3c2C)no1 -17.9% [at 11 µM, 100% = signal doubled over neutral wells]
CCOC(=O)c1cnc2ccc(OCC)cc2c1N1CCN(c2ccccc2)CC1 -39.9%
CCCOC(=O)Nc1ccc(S(=O)(=O)Nc2ncccn2)cc1 -14.1% [at 11 µM, 100% = signal doubled over neutral wells]
O=C(c1cccc(F)c1)N1CCCc2ccccc21 -18.1% [at 0.015 µM, 100% = signal doubled over neutral wells]
CCOc1nc(Nc2ccccc2F)nc(OCC)n1 -23.2% [at 0.0016 µM, 100% = signal doubled over neutral wells]
COc1nc(Nc2ccccc2)nc(OC)n1 -12% [at 0.0016 µM, 100% = signal doubled over neutral wells]
COc1ccc(S(=O)(=O)Nc2cccc(-c3ccc4nncn4n3)c2)cc1F -16.1% [at 0.046 µM, 100% = signal doubled over neutral wells]
C=CCOc1cccc(C(=O)N2CCC(CCC(=O)NC3CC3)CC2)c1 -8.53% [at 1.2 µM, 100% = signal doubled over neutral wells]
C[C@@H]1CN([C@@H](C)CO)C(=O)c2cc(Br)cnc2O[C@H]1CN(C)C(=O)C1CC1 -19.6% [at 0.0016 µM, 100% = signal doubled over neutral wells]
NC(=O)C1CCN(c2nc(-c3ccccc3)nc3ccccc23)CC1 -15.2% [at 3.8 µM, 100% = signal doubled over neutral wells]
Cc1ccccc1Nc1c(-c2ccncc2)nc2ccc(Cl)cn12 -30.7%
COc1ccc(C(=O)c2ccc(OC)c(OC)c2)cc1 -16.7% [at 0.42 µM, 100% = signal doubled over neutral wells]
CCOC(=O)c1sc2nc(-c3ccccc3)ccc2c1N -12.9%
C[C@@H](NC(=O)C[C@@H]1C[C@@H]2c3cc(NC(=O)Nc4ccccc4F)ccc3O[C@@H]2[C@@H](CO)O1)c1ccccc1 34.4% [at 0.015 µM, 100% = signal doubled over neutral wells]
COc1ccc(-n2c(=S)[nH]c3cc(C(=O)Nc4ccc(OC)c(OC)c4)ccc3c2=O)cc1 -16.1% [at 0.0016 µM, 100% = signal doubled over neutral wells]
COc1ccc(C(=O)Nc2cccnc2Cl)cc1OC -21.1% [at 0.0016 µM, 100% = signal doubled over neutral wells]
O=S(=O)(c1ccc(-c2csc(Nc3ccc(Br)cc3)n2)cc1)N1CCCC1 -14.1% [at 0.42 µM, 100% = signal doubled over neutral wells]
O=C(Cc1csc(NC(=O)c2ccccc2)n1)NO -12.5% [at 0.42 µM, 100% = signal doubled over neutral wells]
CS(=O)(=O)N1CCCCC1c1cc(C(=O)Nc2cccc3c2CCCC3)no1 (stereo not drawn) -21.9% [at 0.0016 µM, 100% = signal doubled over neutral wells]
Cc1ccc(S(=O)(=O)NCc2csc(-c3cccs3)n2)cc1 -16% [at 0.42 µM, 100% = signal doubled over neutral wells]
COc1ccc(CCN(C)C(=O)C(CCSC)NC(=O)c2ccco2)cc1OC (stereo not drawn) 35.3%
Nc1nc(N)nc(-c2ccc(Cl)cc2)n1 24.3%
CC(C)(C)NC(=O)N1c2ccccc2Sc2ccccc21 -17.6% [at 0.42 µM, 100% = signal doubled over neutral wells]
CC(=O)c1c(C)oc2ccc(NS(=O)(=O)c3ccc(F)cc3C)cc12 -28.4%
CS(=O)(=O)c1nc(S(=O)(=O)c2ccc(Cl)cc2)c(N2CCCCCC2)s1 -34.1%
Cc1nc2ccccc2c(=O)n1CCCN1CCOCC1 -15.9% [at 0.046 µM, 100% = signal doubled over neutral wells]
Cc1ccc2c(c1)c(-c1ccccc1)nc1nncn12 -21.1% [at 1.2 µM, 100% = signal doubled over neutral wells]
COc1nc(-c2ccccc2)c2cc(C)ccc2n1 42.4% [at 1.2 µM, 100% = signal doubled over neutral wells]
CCN(CC)C(=O)n1c(Cc2ccccc2)nc2ccccc21 -14.4% [at 0.005 µM, 100% = signal doubled over neutral wells]
CCCc1cc2c(OC)ccc(O)c2c(=O)n1C -19.2% [at 0.42 µM, 100% = signal doubled over neutral wells]
CCOc1ccc(NC(=O)[C@@H](NC(=O)OCc2ccccc2)[C@@H](C)CC)cc1 -32.5% [at 11 µM, 100% = signal doubled over neutral wells]
CCCNC(=O)c1ccccc1NC(=O)COc1ccc(OC)cc1 -16% [at 11 µM, 100% = signal doubled over neutral wells]
COc1ccc(CCNC(=O)CCn2c(=O)c3ccccc3n(CC(=O)NCC3CCCO3)c2=O)cc1OC (stereo not drawn) 20.3% [at 0.135 µM, 100% = signal doubled over neutral wells]
CCN(CC)C(=O)Cn1c(=O)oc2ccccc21 -21.2%
Cc1nccn1-c1ncnc2sc3c(c12)CCCC3 -26.7% [at 0.046 µM, 100% = signal doubled over neutral wells]
COc1ccc(/C=N/NC(=O)CN(C2=NS(=O)(=O)c3ccccc32)c2ccccc2)cc1OC 23.5%
COc1ccc(/C=N/NS(=O)(=O)c2ccccc2)cc1OC 16.8%
C=CCc1ccc(OCCOc2ccc(/C=N/n3cnnc3)cc2OCC)c(OC)c1 -24.1% [at 0.046 µM, 100% = signal doubled over neutral wells]
CCOC(=O)N1CCN(C(=O)COc2ccccc2OC)CC1 19.9% [at 11 µM, 100% = signal doubled over neutral wells]
Cc1cc(C)c2c(C)nn(C3CCCCC3)c2n1 20.5%
CSc1ccc(C(=O)C2CCCN(C(=O)c3ccc4c(c3)no[n+]4[O-])C2)cc1 (stereo not drawn) -36.5%
C=CCn1cnc2scc(-c3ccc(OC)cc3)c2c1=O -14.9% [at 1.2 µM, 100% = signal doubled over neutral wells]
CCOc1ccc(-c2nc(CSc3nnc(N)s3)cs2)cc1OC 23.2%
COc1ccc(-c2nc(C(=O)O)cs2)cc1OC 28.2% [at 0.42 µM, 100% = signal doubled over neutral wells]
COc1ccc(CC(=O)O/N=C(\N)c2ccccc2)cc1OC -13.5% [at 0.005 µM, 100% = signal doubled over neutral wells]
COc1ccc(C(=O)O/N=C(\N)c2ccc(OC)c(OC)c2)cc1 -23.3% [at 0.135 µM, 100% = signal doubled over neutral wells]
COc1ccc(OCC(=O)NNC(=O)Cn2c(=O)cnc3ccccc32)cc1 -15.3% [at 1.2 µM, 100% = signal doubled over neutral wells]
CC(=O)NCCc1nc2ccccc2n1CCOc1cccc(C)c1 -27.1%
O=C(c1ccccc1)c1ccc2ccccc2n1 -22.9% [at 0.0016 µM, 100% = signal doubled over neutral wells]
O=C(Nc1ccccc1Oc1ccsc1C(=O)O)c1ccccc1F 23.2% [at 0.42 µM, 100% = signal doubled over neutral wells]
Cc1cc(C)cc(C(=O)NC(=S)Nc2ccc(-c3cc4ccccc4oc3=O)cc2)c1 14.9%
O=C(NCC1CCCO1)C1CCC(N2C(=O)c3ccccc3C2=O)CC1 (stereo not drawn) 17.8% [at 11 µM, 100% = signal doubled over neutral wells]
CC1CCN(C(=O)c2cccc(S(=O)(=O)N3CCN(c4ccccc4)CC3)c2)CC1 35.2% [at 0.0016 µM, 100% = signal doubled over neutral wells]
CN1CCN(NC(=O)c2cccc(S(=O)(=O)N3CCCCCC3)c2)CC1 33% [at 1.2 µM, 100% = signal doubled over neutral wells]

Reference: PubChem BioAssay AID977607 (Broad Institute, 2014)
